# Measured values taken from PubChem BioAssay (NCATS).
# Records with an inconclusive call do not appear. Values without a mark were called inactive. Activity calls are given as the source filed them. Calls follow the shape of the dose curve; as a rule, active = well fitted curve in the direction sought with a large enough effect; inconclusive = small, poorly fitted or top-dose-only effect, or another doubt; inactive = no such curve, though single readings can be large; an effect the other way counts as inactive or inconclusive.
# Test system: Zika virus NS2B-NS3 protease (linked construct)
# Assay: Primary screen NINDS Rhodamine qHTS for Zika virus inhibitors (AID 1347160); also: nearly all actives have a fitted effect of over 55% in size; also: potency is read from the fitted curve at half-maximal effect; as to activity change, negative = inhibition: % is scaled to controls: 0 for no effect and ±100 for the full control effect
# Details: purified NS2B-NS3 protease, Rhodamine110 substrate fluorescence; series mostly up to 57.1 µM; activity change, negative = inhibition: at the top concentration
# Method in brief: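 Kinetic fluorescence (Ex 480 nm, Em 540 nm) over 15 min with 1.5 microM Rhodamine110 peptide and 25 nM linked protease.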
Structure (SMILES),"activity change, negative = inhibition",Potency,outcome
CC(=O)CCCCn1c(=O)c2c(ncn2C)n(C)c1=O,33%,,
CC(=O)O[C@]1(C(C)=O)CC[C@H]2[C@@H]3C=C(Cl)C4=CC(=O)[C@@H]5C[C@@H]5[C@]4(C)[C@H]3CC[C@@]21C,-1.55%,,
CC(C)NCC(O)COc1cccc2[nH]ccc12 (stereo not given),28.2%,,
CCCNC(=O)NS(=O)(=O)c1ccc(Cl)cc1,4.6%,,
COC(=O)[C@@H]1[C@H]2C[C@H]3c4[nH]c5ccccc5c4CCN3C[C@@H]2CC[C@@H]1O,,inactive,
CN(C)CCC(c1ccccc1)c1ccccn1 (stereo not given),,,inactive
CCN1CCC[C@H]1CNC(=O)c1cc(S(N)(=O)=O)ccc1OC,23.9%,,
Clc1ccc(Cn2c(CN3CCCC3)nc3ccccc32)cc1,40.8% [at 33.1 µM],,
O=C(Nc1cccc(Br)c1)c1cccc(S(=O)(=O)N2CCCCCC2)c1,-3.49%,,
COc1ccccc1N1CCN(CCCNc2cc(=O)n(C)c(=O)n2C)CC1,14.3%,,
CC1(C)CCC(CN2CCN(c3ccc(C(=O)NS(=O)(=O)c4ccc(NCC5CCOCC5)c([N+](=O)[O-])c4)c(Oc4cnc5[nH]ccc5c4)c3)CC2)=C(c2ccc(Cl)cc2)C1,,3.98 µM (active),
CCOc1ccc(Nc2nc(-c3c(C)nc4ccccn34)cs2)cc1,21.9%,,
CN[C@@H](C)C(=O)N[C@H]1CN(C(=O)CC(C)C)CC[C@H]2CC[C@@H](C(=O)NC(c3ccccc3)c3ccccc3)N2C1=O,,,inactive
CCN(CC)CCNC(=O)c1ccc(N)cc1,26.3%,,

# Biological target: Lysine-specific demethylase 5B (Homo sapiens) (UniProt Q9UGL1)
# Sequence (Q9UGL1 whole entry, looked up): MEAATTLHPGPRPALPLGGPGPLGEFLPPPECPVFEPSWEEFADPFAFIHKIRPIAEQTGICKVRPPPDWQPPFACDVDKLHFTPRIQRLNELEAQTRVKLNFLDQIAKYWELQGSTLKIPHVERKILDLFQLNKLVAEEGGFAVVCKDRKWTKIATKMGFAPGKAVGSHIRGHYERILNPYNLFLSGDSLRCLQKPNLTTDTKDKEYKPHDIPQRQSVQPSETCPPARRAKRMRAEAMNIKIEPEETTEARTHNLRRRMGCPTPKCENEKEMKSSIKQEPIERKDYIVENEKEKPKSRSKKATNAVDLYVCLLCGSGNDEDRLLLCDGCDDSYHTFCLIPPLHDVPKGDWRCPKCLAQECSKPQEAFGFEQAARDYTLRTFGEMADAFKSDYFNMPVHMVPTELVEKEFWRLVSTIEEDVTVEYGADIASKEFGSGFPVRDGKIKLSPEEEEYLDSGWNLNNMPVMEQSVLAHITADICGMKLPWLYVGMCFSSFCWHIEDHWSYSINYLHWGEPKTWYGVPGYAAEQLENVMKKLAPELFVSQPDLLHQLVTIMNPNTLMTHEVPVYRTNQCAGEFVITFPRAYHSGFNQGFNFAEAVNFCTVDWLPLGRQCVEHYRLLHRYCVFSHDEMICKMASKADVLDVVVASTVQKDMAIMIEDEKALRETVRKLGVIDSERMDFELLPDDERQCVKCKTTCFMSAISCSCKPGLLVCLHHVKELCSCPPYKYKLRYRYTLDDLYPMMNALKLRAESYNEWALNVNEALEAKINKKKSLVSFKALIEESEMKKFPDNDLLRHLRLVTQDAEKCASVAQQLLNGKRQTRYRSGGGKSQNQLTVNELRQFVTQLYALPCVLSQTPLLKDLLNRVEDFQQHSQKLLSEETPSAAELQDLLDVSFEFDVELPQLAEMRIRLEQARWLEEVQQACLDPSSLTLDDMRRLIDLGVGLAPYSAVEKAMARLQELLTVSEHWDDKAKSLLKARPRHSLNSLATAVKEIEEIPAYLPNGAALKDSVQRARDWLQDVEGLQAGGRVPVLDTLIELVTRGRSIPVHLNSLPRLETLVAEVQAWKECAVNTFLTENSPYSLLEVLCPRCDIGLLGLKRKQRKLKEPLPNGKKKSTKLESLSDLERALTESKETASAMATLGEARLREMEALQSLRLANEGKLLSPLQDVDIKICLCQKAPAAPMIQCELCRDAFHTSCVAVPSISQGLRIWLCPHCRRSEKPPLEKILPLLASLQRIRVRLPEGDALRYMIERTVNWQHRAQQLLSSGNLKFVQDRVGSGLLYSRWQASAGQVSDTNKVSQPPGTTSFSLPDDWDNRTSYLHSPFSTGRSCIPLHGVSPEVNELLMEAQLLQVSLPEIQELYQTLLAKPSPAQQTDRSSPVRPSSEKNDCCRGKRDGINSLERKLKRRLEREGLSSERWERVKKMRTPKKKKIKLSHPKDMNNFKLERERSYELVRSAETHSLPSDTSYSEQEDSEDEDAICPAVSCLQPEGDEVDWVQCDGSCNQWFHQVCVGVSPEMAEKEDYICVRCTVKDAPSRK
# Assay: Optimization screen for KDM5B Histone Demethylases FDH coupled qHTS against the LOPAC library (AID 1347166); also: 0% is about no effect
# Details: KDM5B demethylation, FDH-coupled NADH fluorescence (FDH is formaldehyde dehydrogenase); series mostly up to 57.5 µM; activity, negative = inhibition: at the top concentration
# Method in brief: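 KDM5BDeltaAP (200nM final) preincubated 10 min with compound, then 12.5uM H3K4Me3, 25uM a-ketoglutarate, ascorbate, Fe(II), NAD+ and FDH added; 50mM HEPES pH 7.5, 0.01% Tween-20. NADH fluorescence (340/450 nm) change over 30 min, room temperature.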
Structure (SMILES),outcome,"activity, negative = inhibition [%]"
C[N+](C)(C)CCCCCC[N+](C)(C)C,inactive,
Cc1cccc(C)c1OCC(C)N (stereo not given),,-8.36
NC(N)=Nc1nc(CSCC/C(N)=N/S(N)(=O)=O)cs1,,-5.78
CC(=O)CCCCn1c(=O)c2c(ncn2C)n(C)c1=O,,-9.02
CC(=O)O[C@]1(C(C)=O)CC[C@H]2[C@@H]3C=C(Cl)C4=CC(=O)[C@@H]5C[C@@H]5[C@]4(C)[C@H]3CC[C@@]21C,,-11.8
CC(C)NCC(O)COc1cccc2[nH]ccc12 (stereo not given),,-3.71
CCCNC(=O)NS(=O)(=O)c1ccc(Cl)cc1,,16.9
COC(=O)[C@@H]1[C@H]2C[C@H]3c4[nH]c5ccccc5c4CCN3C[C@@H]2CC[C@@H]1O,,-6.24
CN(C)CCC(c1ccccc1)c1ccccn1 (stereo not given),,-7.92
CCN1CCC[C@H]1CNC(=O)c1cc(S(N)(=O)=O)ccc1OC,,-1.38
Clc1ccc(Cn2c(CN3CCCC3)nc3ccccc32)cc1,,-3.77
COc1cccc(-c2cc(=O)c3ccccc3o2)c1N,,-11.8
CC(C)(C)c1ccc(C(O)CCCN2CCC(C(O)(c3ccccc3)c3ccccc3)CC2)cc1 (stereo not given),,-7.6
O=C(NCCN1CCOCC1)c1ccc(Cl)cc1,,-3.88
COc1ccccc1N1CCN(CCCNc2cc(=O)n(C)c(=O)n2C)CC1,,-10.3
O=C1NCC2(CCN(CCc3ccccc3)CC2)O1,,-4.69
CC(=O)c1ccc(S(=O)(=O)NC(=O)NC2CCCCC2)cc1,,-1.1
CCN(CC)CCOC(=O)c1ccc(N)cc1,,-11.9
O=C1NC(=O)C(c2ccccc2)(c2ccccc2)N1,inactive,
CCN(CC)CCNC(=O)c1ccc(N)cc1,,-4.77
CCCCC1C(=O)N(c2ccccc2)N(c2ccccc2)C1=O,,-10.5
